NALP3 yeast inh: inhibitors of NALP3 inflammasome in yeast; Yeast reconstituted NLRP3/ASC/caspase-1, beta-gal luminescence, 24 h; 0.39% of 330,000 active; inhibition, % at 10 µM;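 active means inhibition of 50% or more; inactive means inhibition below 50%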;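 further: plate controls were induced DMSO wells for no effect and uninduced yeast grown without galactose for full effect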
NALP1 inh: blocks the NALP1 inflammasome reconstituted in yeast. S. cerevisiae NALP1/ASC/caspase-1 growth, X-gal OD620, 72 h. inhibition, % at 10 µM. 0.61% of 280,000 active. AID 2071; in the data active means inhibition mostly above about 24%, no sharp cut-off; inactive means mostly below about 32%
tim23-1 inh: tim23-1 yeast growth inhibition | S. cerevisiae tim23-1 growth, BacTiter-Glo luminescence, 24 h | inhibition, % at 20 µM | 1.3% of 330,000 active | AID 463212;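 active means growth inhibition of the mutant yeast at or above 50%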;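 further: temperature-sensitive mutant grown at 25 °C; plate controls were DMSO-treated mutant yeast for no effect and medium wells lacking yeast for full effect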
SKKanGAS inh: blocks kanamycin growth of S. pyogenes SKKanGAS strain | BacTiter-Glo, 6 h | inhibition, % at 7.5 µM | 1.3% of 300,000 active | AID 1662;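 active means mean replicate score, as percent of positive control median, at least 50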;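 further: strain carries kanamycin resistance gene driven by streptokinase promoter and grows in 40 µg/ml kanamycin; loss of luminescence reflects streptokinase promoter inhibition or plain growth inhibition; 0% = median of DMSO wells and 100% = positive control at its reference dose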
tim10-1 inh: inhibits growth of tim10-1 mutant yeast; S. cerevisiae tim10-1 ts strain growth, BacTiter-Glo, 24 h; inhibition, % at 20 µM; 2.2% of 330,000 active; AID 463190;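 active means inhibition of at least 40%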;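 further: mutant grown at 25 °C; 0% = DMSO wells with yeast and 100% = wells holding no yeast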
TIM10 inh: TIM10 yeast growth inhibition | S. cerevisiae TIM10 strain growth, BacTiter-Glo luminescence, 24 h | inhibition, % at 10 µM | 1.4% of 330,000 active | AID 463195;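 active means inhibition of 40% or more at the single tested concentration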;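 further: wild-type TIM10 isogenic control strain grown at permissive 25 °C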
tim10-1 confirm: confirmation of tim10-1 mutant yeast growth inhibitors; shares compounds with tim10-1 inh; S. cerevisiae tim10-1 ts strain growth, BacTiter-Glo, 24 h; inhibition, % at 20 µM; 56% of 7,400 active; AID 463213;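 active means inhibition of yeast growth at or above a set limit in either of two repeat tests at 20 µM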;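 further: tim10-1 mutant grown at permissive 25 °C to find synthetic lethal compounds; 0% = DMSO yeast wells and 100% = medium wells without yeast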
tim10 confirm: confirmation of TIM10 yeast growth inhibitors. 63% of 4,600 active. shares compounds with TIM10 inh. S. cerevisiae tim10 strain growth, BacTiter-Glo luminescence, 24 h. inhibition, % at 10 µM;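 active means inhibition of yeast growth at or above a set limit in either of two replicates at 10 µM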;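 further: this counterscreen used the strain with wild-type TIM10; 0% = yeast with DMSO and 100% = medium wells lacking yeast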
tim23-1 conf: confirmation of tim23-1 mutant yeast growth inhibitors; shares compounds with tim23-1 inh; inhibition, % at 20 µM; 83% of 4,400 active; S. cerevisiae tim23-1 growth, BacTiter-Glo luminescence, 24 h;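 active means inhibition above about 39% in either of two replicate wells at 20 µM, limit read from the data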;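 further: temperature-sensitive tim23-1 mutant grown at 25 °C; 0% = DMSO wells with yeast and 100% = medium wells without yeast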
Numbers without * were called inactive; ? = inconclusive; nt = not tested or not shown. Hits are enriched below; roughly 4.9% of the tested compounds scored in any of these assays.

SMILES | NALP3 yeast inh | NALP1 inh | tim23-1 inh | SKKanGAS inh | tim10-1 inh | TIM10 inh | tim10-1 confirm | tim10 confirm | tim23-1 conf
Cc1ccc(N2C(=O)c3cccc4c([N+](=O)[O-])ccc(c34)C2=O)c2cccnc12 | -3.9 | nt | 6.2 | 26.4 | 9.5 | -21.5 | nt | nt | nt
COc1ccc2nc3oc(C(=O)N4CC(C)CC(C)C4)cc3cc2c1 (configuration not stated) | 18.8 | 1.4 | 53.8* | 0.8 | 59.3* | 14.7 | 4.8 | nt | 41.1*
CC1CCC2C(C1)OS(=O)(=O)NC2(C)C (configuration not stated) | 21.9 | 15.8 | 25.2 | -1.8 | -0.3 | 5.7 | nt | nt | nt
CC1CCc2c(sc3ncn(CC(=O)N4CCCCC4)c(=O)c23)C1 (configuration not stated) | 14.8 | -3.1 | 3.7 | -6.0 | 11.1 | 8.6 | nt | nt | nt
O=C(N/N=C/c1cc(Cl)cc([N+](=O)[O-])c1O)c1cc(-c2ccccn2)nc2ccccc12 | 15.7 | nt | 51.5* | ? | 45.5* | 18.6 | 8.8 | nt | 23.1
Cn1cc(CN2CCC(Oc3ccc(C(=O)N4CCCC4)cc3)CC2)cn1 | 8.5 | 13.1 | 11.5 | -1.7 | 5.8 | 1.8 | nt | nt | nt
COCCN(CC(=O)Nc1cccc(C)c1C)C(=O)Cc1ccsc1 | 4.7 | nt | -0.3 | nt | -2.2 | -2.0 | nt | nt | nt
Cc1cccc(N2C(=O)C3C4CC(=O)C(c5ccccc54)C3C2=O)c1C (configuration not stated) | 4.8 | 5.0 | 16.1 | -3.2 | 17.1 | -9.7 | nt | nt | nt
COc1ccc(NC(=O)c2cc(-c3ccco3)nc3ccccc23)cc1 | 16.1 | nt | 2.5 | 4.9 | -1.7 | -12.4 | nt | nt | nt
COc1cccc(-n2nc(C#N)c(Cl)cc2=O)c1 | -16.0 | 1.3 | 62.3* | 8.1 | 67.8* | 55.3* | 56.0* | 39.4* | 62.8*
Fc1c(F)c(F)c(N/N=C/c2c[nH]c3ccccc23)c(F)c1F | 10.6 | 10.8 | 79.9* | 32.9 | 58.6* | 60.6* | 54.8* | -1.8 | 43.4*
O=C(Nc1nc2c(s1)CCc1ccccc1-2)c1ccco1 | -6.7 | -4.5 | 58.0* | 6.3 | 54.9* | 41.1* | 49.2* | 47.3* | 61.3*
N#C/C(=C\c1ccc[nH]1)Sc1nc2ccccc2s1 | 20.3 | 36.6 | 54.0* | -6.5 | 42.3* | 14.3 | 29.7* | nt | 47.5*
Fc1nc(F)c(F)c(NCCCNc2c(F)c(F)nc(F)c2F)c1F | 25.2 | 1.6 | 65.5* | -9.8 | 53.8* | 55.1* | 76.3* | 45.0* | 81.1*
CNC(C)C#Cc1ccc2c(=O)c3ccccc3oc2c1 (configuration not stated) | 8.4 | nt | 57.6* | 6.9 | 54.4* | 25.9 | 42.4* | nt | 53.4*
N/C(=N\OC(=O)c1ccc(Cl)cc1)c1nonc1N | 35.4 | 34.3 | 24.4 | 1.5 | 33.6 | 22.7 | nt | nt | nt
Cc1nc(CN2CCN(C(=O)NC3(c4ccccc4)CC3)CC2)cs1 | 6.2 | 6.0 | 7.3 | -4.1 | -14.6 | -11.1 | nt | nt | nt
Cc1c(C(=O)N2CCN(CCc3ccccn3)CC2)oc2ccc(F)cc12 | -0.2 | 15.7 | -1.5 | -4.5 | 16.8 | 4.5 | nt | nt | nt
N/C(Cc1ccc([N+](=O)[O-])cc1)=N\OC(=O)c1ccccc1Br | 19.9 | 68.4* | 61.9* | 0.9 | 52.0* | 87.8* | 55.8* | -7.8 | 88.1*
CCO/N=C(/c1nonc1N)N1CCN(c2ccc([N+](=O)[O-])cc2)CC1 | -3.4 | -24.9 | -1.1 | 6.5 | 13.2 | 5.9 | nt | nt | nt
O=C(NNc1nc2ccc(Cl)cc2s1)c1cc(-c2cccs2)nc2ccccc12 | 14.0 | 36.7 | 51.6* | 87.8* | 50.5* | 18.8 | 34.6* | nt | 54.3*
CCc1nc(Nc2ccc(O)cc2)c2oc3ccccc3c2n1 | 28.2 | 9.7 | 44.6 | 24.1 | 4.9 | 3.5 | nt | nt | nt
COc1cc(/C=C2/N=C(c3ccccc3F)OC2=O)cc(Cl)c1OS(C)(=O)=O | 16.6 | -3.0 | 9.3 | 0.0 | 13.0 | 5.3 | nt | nt | nt
CCOC(=O)C1=C(Cc2ccc(C)cc2)C(=O)c2ccccc2C1=O | -13.9 | -15.5 | 61.2* | 64.3* | 62.1* | 56.6* | 68.1* | 67.2* | 60.2*
O=C(Nc1nc2cc3c(cc2s1)OCCO3)c1ccc([N+](=O)[O-])o1 | 5.1 | 3.8 | 30.4 | ? | 29.9 | 22.5 | nt | nt | nt
SMILES | NALP3 yeast inh | NALP1 inh | tim23-1 inh | SKKanGAS inh | tim10-1 inh | TIM10 inh | tim10-1 confirm | tim10 confirm | tim23-1 conf
Cc1oc(=O)c(NC(=O)c2ccccc2)cc1C(=O)c1ccccc1 | 38.0 | 2.8 | 56.6* | 6.1 | 62.3* | 53.4* | 61.0* | 55.1* | 59.6*
Cn1cc(C(c2ccccc2OCC(=O)O)c2cn(C)c3ccccc23)c2ccccc21 | -6.1 | 21.9 | 15.1 | 9.3 | 11.3 | 4.6 | nt | nt | nt
O=C1N2c3ccccc3CCc3cccc(c32)C1(O)C(F)(F)F (configuration not stated) | -35.5 | 2.8 | 50.5* | -3.1 | 47.2* | 29.6 | 43.5* | nt | 54.8*
O=C(NC(=S)Nc1ccccc1N1CCOCC1)c1cccs1 | -36.6 | 16.5 | 59.1* | 5.6 | 52.4* | 56.9* | 35.8* | 38.1* | 59.7*
COc1ccccc1CN(C)CC(=O)Nc1ccccc1-c1ccccc1 | 13.6 | 9.8 | 22.2 | 1.6 | -15.2 | -5.0 | nt | nt | nt
Nc1nc2c(C(=O)N3CCOCC3)nnn2c2ccccc12 | 16.8 | 18.8 | -1.9 | 4.3 | -33.5 | -24.8 | nt | nt | nt
Clc1ccc(-c2nnc(-c3ccccc3)o2)cn1 | nt | 7.7 | nt | -5.4 | nt | nt | nt | nt | nt
OC1CCN(c2c3c(nc4cc(-c5cccc(F)c5)nn24)CCCC3)CC1 | 6.8 | 9.9 | 50.5* | 8.5 | 40.9* | 14.5 | 19.4 | nt | 34.9
Cc1ccc(C)c(/C=C2\N=C(c3ccccc3F)OC2=O)c1 | 9.1 | 15.5 | 52.7* | 0.0 | 40.4* | 45.8* | 57.1* | 53.2* | 54.5*
Cc1cccc(C)c1NC(=O)c1cccc2c1C(=O)N(C1CCCCC1)C2 | 16.4 | 18.8 | 54.8* | -1.1 | 56.0* | 18.4 | 10.8 | nt | 37.6
Fc1ccc(N/N=C/c2cccnc2)c(F)c1 | 37.3 | 3.2 | 11.0 | -17.4 | -128.5 | -1.7 | nt | nt | nt
COC(=O)c1c(NS(=O)(=O)c2ccc3ccccc3c2)sc2c1CCCC2 | -17.2 | 4.3 | 29.5 | 32.0 | 29.7 | 15.3 | nt | nt | nt
CCCCCCn1ccc(=N)cc1 | 22.8 | 22.6 | 1.2 | -0.1 | 2.7 | -2.7 | nt | nt | nt
COC(=O)c1ccc2c(c1)C(C)(C)C(/C=C/c1ccc(OC)c(OC)c1OC)=[N+]2C | 6.4 | 5.2 | 13.9 | -2.5 | 13.1 | 4.5 | nt | nt | nt
CCOC(=O)c1c(N2C(=O)C=CC2=O)sc(C)c1C | 5.0 | 53.2* | 19.5 | 4.0 | 47.2* | 76.9* | 44.2* | 72.2* | nt

Compound activity deposited in PubChem by several laboratories.
